Experimental data reported in PubChem BioAssay (NCI).
The panel holds about 79,000 compounds, 15% with a hit somewhere; the sample as a whole holds those more often. No stated cut-off is given here; in the data, active means growth inhibition above about 70%; inactive means the rest.

How the values were obtained:
[1] = NCI Yeast Anticancer Drug Screen. Data for the rad50 strain (AID 155);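 further: 0% = growth of vehicle-only cultures of the same strain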; details: S. cerevisiae rad50 strain growth inhibition; at 50.0 µM; active compounds read high
Summary of the method: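 Compounds were tested on a yeast strain with an engineered DNA damage repair alteration; the reported value is growth inhibition normalised to vehicle treatment.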

[2] = NCI Yeast Anticancer Drug Screen. Data for the mec2-1 strain (AID 157); details: S. cerevisiae mec2-1 strain, at 50.0 µM, active compounds read high
Summary of the method: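 Each compound was tested on mec2-1 yeast, a strain altered in DNA damage repair or cell cycle control. Growth inhibition is reported relative to vehicle.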

[3] = NCI Yeast Anticancer Drug Screen. Data for the sgs1 mgt1 strain (AID 161);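 further: 0% = growth of cultures given vehicle only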; details: S. cerevisiae sgs1 mgt1 strain, at 50.0 µM, active compounds read high
Summary of the method: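 Read-out: growth inhibition vs vehicle controls. Cells: mutant yeast strain deficient in DNA damage repair.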

[4] = NCI Yeast Anticancer Drug Screen. Data for the cln2 rad14 strain (AID 165);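 further: 0% = growth equal to vehicle treated cultures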; details: S. cerevisiae cln2 rad14 strain, at 50.0 µM, active compounds read high
Summary of the method: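 Test compounds were added to cln2 rad14 yeast cultures; inhibition of growth was then determined by comparison with vehicle treatment.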

[5] = NCI Yeast Anticancer Drug Screen. Data for the bub3 strain (AID 167); details: S. cerevisiae bub3 mutant strain, at 50.0 µM, active compounds read high
Summary of the method: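 Growth of a checkpoint-deficient yeast mutant is measured after compound exposure. Values represent inhibition relative to vehicle.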

[6] = NCI Yeast Anticancer Drug Screen. Data for the mlh1 rad18 strain (AID 175); details: S. cerevisiae mlh1 rad18 strain growth inhibition; at 50.0 µM; active compounds read high
Summary of the method: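 Inhibition values reflect reduced growth of mutant yeast versus vehicle-treated controls following compound exposure; the mutations affect DNA damage repair.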

Measured: growth inhibition

CCCCC(C(=O)O)C(C)CC (stereo unspecified)
inactive: [1] 35% | [2] 12.2% | [3] 18.8% | [4] 22.3% | [5] 36.5% | [6] 29.6%

Nc1[nH]c(=O)ncc1-c1cccc(Cl)c1
inactive: [1] -6.45% | [2] -4.15% | [3] 11.6% | [4] -7.8% | [5] 5.2% | [6] 33.1%

Cc1cc(=O)[nH]c2c(C)cccc12
inactive: [1] 4% | [2] 28.2% | [3] 11.8% | [4] -4.5% | [5] -0.4% | [6] 16.6%

CNC(=O)NC(c1cc(OC)c(O)c(OC)c1)c1cc2c(cc1O)OCO2 (stereo unspecified)
inactive: [1] 29.5% | [2] 38.8% | [3] 11.8% | [4] 9.6% | [5] 8.05% | [6] 44.6%

Cc1ccc(/C(C#N)=C/c2cccc([N+](=O)[O-])c2)cc1
inactive: [1] -3.1% | [2] -30.2% | [3] -32% | [4] 24.4% | [5] -17.4% | [6] -4.15%

COC(=O)C(C(=O)C(=O)Nc1ccc([N+](=O)[O-])cc1)c1nc2ccc([N+](=O)[O-])cc2[nH]c1=O (stereo unspecified)
inactive: [1] 8.95% | [2] -3.1% | [3] -32.5% | [4] -41.2% | [5] -0.85% | [6] 8.75%

O=C(NC(CO)CO)c1ccc2cc(C(=O)N3CC(CCl)c4ccc([N+](=O)[O-])cc43)[nH]c2c1 (stereo unspecified)
inactive: [1] 42.6% | [2] -35.8% | [3] -22.4% | [4] -7.95% | [5] -36.1% | [6] -72.8%

CC(=O)C1(C)SC(N(c2ccccc2)c2ccccc2)=NC1=O (stereo unspecified)
inactive: [1] -1.2% | [2] -4.4% | [3] -4.05% | [4] 2.4% | [5] 9.05% | [6] -0.6%

Cc1ccc(-c2cc(-c3ccco3)nc(N)n2)o1
inactive: [1] -23.9% | [2] -9.1% | [3] 10.6% | [4] 4.3% | [5] 5.45% | [6] 1.75%

Cc1nn(C(=O)c2ccc(Cl)cc2)c2c1C(c1ccc(Cl)cc1)SC(N)=N2 (stereo unspecified)
inactive: [1] 9.95% | [2] -21.2% | [3] 31.4% | [4] -24.9% | [5] -19.4% | [6] 12.9%

Nc1ccc(Cl)c(Cl)c1Cl
inactive: [1] 40.5% | [2] -6.2% | [3] 52% | [4] 31% | [5] 43.3% | [6] 35.7%

COCCCC(NC(=O)C(CC(C)C)NC(=O)OCc1ccc(OC)cc1)C(N)=O (stereo unspecified)
inactive: [1] -12.9% | [2] -21.4% | [3] -22.9% | [4] 4.2% | [5] -12.1% | [6] 4.2%

CCN(CC)c1ccc(C)cc1Cl
inactive: [1] -5.7% | [2] 7.5% | [3] -12.2% | [4] -16.8% | [5] 7.05% | [6] 5.55%

O=c1/c(=C/c2ccccc2O)sc2nc3ccccc3n12
inactive: [1] 9.65% | [2] -42.2% | [3] 18.9% | [4] 15% | [5] 10.4% | [6] 20.9%

CC(C)(C)OC(=O)NO
inactive: [1] -0.6% | [2] 2.9% | [3] 0% | [4] 1.75% | [5] 5.05% | [6] 4.7%

O=C1c2cccc3cccc(c23)C(=O)N1C(Cc1ccccc1)c1ccccc1 (stereo unspecified)
inactive: [1] -15.5% | [2] -49.4% | [3] -15.1% | [4] -4.2% | [5] -37.8% | [6] -31.1%

NC1=C(O)/C(=N/NS(=O)(=O)c2ccccc2)C(c2cccc(Cl)c2)O1 (stereo unspecified)
inactive: [1] 30.4% | [2] 23.4% | [3] 48.5% | [4] 13.8% | [5] 11.7% | [6] 21.7%

CCOC(=O)C(CC(CC(C(=O)OCC)C(=O)OCC)=C(C)C)C(=O)OCC
inactive: [1] 36.1% | [2] 0.65% | [3] 15% | [4] -14.5% | [5] 24.2% | [6] 15.4%

C[n+]1cc(Br)c2ccccc2c1
inactive: [1] 4.05% | [2] -6.25% | [3] 3.4% | [4] -13.2% | [5] 1.4% | [6] 3.45%

COc1cc2c(c(OC)c1OC)-c1ccc(SC)c(=O)cc1[C@@H](NC(=O)CO)CC2
inactive: [1] 30% | [2] 14.3% | [3] 19.6% | [4] 19.6% | [5] 21.1% | [6] 22.2%

CCCCS(=O)(=O)N(CCC)CCC
inactive: [1] 9.55% | [2] -13.6% | [3] 5.25% | [4] -18.1% | [5] -3.95% | [6] -13.3%

CC(C)(C)CC(C)(C)NCc1ccccc1
inactive: [1] 22.9% | [2] -5.55% | [3] 2.5% | [4] 0.2% | [5] 2.5% | [6] 18.3%

CC(CO)CCNc1ncnc2c1ncn2CCC(=O)O (stereo unspecified)
inactive: [1] -8.7% | [2] 6% | [3] -29.9% | [4] -23.5% | [5] 17.2% | [6] -0.95%

CCOC(=O)Nc1cc(Cl)c2ncn(C(=O)OCC)c2n1
inactive: [1] 40.3% | [2] 16.2% | [3] 10.9% | [4] 18.9% | [5] 3.05% | [6] 17.9%

CCC(C)CCC(=O)C(C)C=O (stereo unspecified)
inactive: [1] -0.8% | [2] -7.3% | [3] 3% | [4] -5.9% | [5] -6.2% | [6] -3.85%

C#CC1(O)CCC2[C@@H]3CCc4cc(Oc5nc(F)nc(-c6c7ccccc7cn6C)n5)ccc4C3CC[C@@]21C (stereo partly specified)
inactive: [1] 37.5% | [2] 25.3% | [3] 1.4% | [4] 5.05% | [5] 32.6% | [6] 42.8%

CC(=O)NCC(C)(C)C
inactive: [1] 2.15% | [2] 10.8% | [3] -12.7% | [4] -16.2% | [5] -32% | [6] -12.8%

CCCCCCCNC1=C(O)c2ccccc2C(=O)C1=O
inactive: [1] -11.4% | [2] 15.8% | [3] 2.2% | [4] -44.2% | [5] 12.3% | [6] 6.2%

CC(O)CN1CCCC1 (stereo unspecified)
inactive: [1] 5.75% | [2] -21.9% | [3] -4% | [4] 6.2% | [5] 0.6% | [6] 9.35%

O=C(CC(=O)c1ccccc1)Nc1ccc(-c2nc3ccccc3c(=O)[nH]2)cc1
inactive: [1] 20.1% | [2] 10.5% | [3] 19.9% | [4] 1.9% | [5] 19.6% | [6] 27.7%

O=C1/C(=C\c2ccccn2)c2ccccc2N1Cc1ccccc1
inactive: [1] 7.6% | [2] 1.25% | [3] 8.75% | [4] 16.9% | [5] 11.2% | [6] 22.3%

CCN(CC)c1ccccc1-c1ccccc1
inactive: [1] 34.9% | [2] 20.1% | [3] 1.05% | [4] -58.6% | [5] 6.05% | [6] 20.1%

C=C(C)CN(CC(=C)C)c1nc(N)nc(N)n1
inactive: [1] -35.2% | [2] -2.95% | [3] -21.9% | [4] -43.5% | [5] -2.1% | [6] -13.1%

Nc1cccc(N)n1.[Cu+2]
inactive: [1] -20.1% | [2] -12.1% | [3] -13.8% | [4] -13.2% | [5] -15% | [6] -14.2%

COC(=O)c1sc(C(=O)OC)c2c1CS(=O)C2
inactive: [1] -10.3% | [2] 2.1% | [3] 10.1% | [4] 30% | [5] 5.45% | [6] 42.2%

COc1cc(C=Nc2ccc(C(C)C)cc2)cc(OC)c1OC
inactive: [1] 9.25% | [2] 13.3% | [3] 19.1% | [4] 8.35% | [5] -4.65% | [6] 12.7%

Cc1ccc(CNC(=O)C2CCCCC2C(=O)O)cc1 (stereo unspecified)
inactive: [1] 6.65% | [2] 21.7% | [3] 6.95% | [4] 10.4% | [5] 27.9% | [6] -16.1%

CCCN(CCC)S(=O)(=O)c1ccc(NC(=O)Oc2ccccc2OC)cc1
inactive: [1] 41.6% | [2] 3.8% | [3] 31.8% | [4] 20.6% | [5] -7.3% | [6] 22.3%

CCN(CC)c1ccc2cc(C(=O)NC(=O)Oc3ccccc3)c(=O)oc2c1
inactive: [1] 25.1% | [2] -5.5% | [3] -6.05% | [4] 25.1% | [5] -3.2% | [6] 9.35%

Nc1cccc(/C=C/c2cccc([N+](=O)[O-])c2)c1
inactive: [1] 18.2% | [2] 37.5% | [3] 12.8% | [4] 4% | [5] 60.3% | [6] 30.2%

N#CCc1nc2ccccc2[nH]1
inactive: [1] 7.95% | [2] -6.95% | [3] -9.35% | [4] 3.1% | [5] 6.25% | [6] 3.3%
